Experimental data published in PubChem BioAssay (NCATS).
Results filed as inconclusive are left out. More than one record can exist for a structure, and the calls need not agree. Calls of active or inactive are those of the source. The call rests on the fitted dose curve; in most records, active means well fitted curve in the direction sought with a large enough effect; inconclusive means small, poorly fitted or top-dose-only effect, or another doubt; inactive means no such curve, though single readings can be large; an effect the other way counts as inactive or inconclusive.

Columns and labels:
[1] = biological target: Metallo-beta-lactamase type 2 (Klebsiella pneumoniae) (UniProt C7C422); experiment: qHTS to identify inhibitors of the New Delhi Metallo-beta-lactamase (NDM): assay validation screen against the NCATS LOPAC Collection (AID 1794843); conditions: NDM-1 enzyme, nitrocefin hydrolysis, absorbance 485 nm; series mostly up to 38.4 µM;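 further: nitrocefin turnover by NDM-1 measured as 485 nm absorbance at plateau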
Sequence of Metallo-beta-lactamase type 2 (Klebsiella pneumoniae) (C7C422 whole entry, looked up): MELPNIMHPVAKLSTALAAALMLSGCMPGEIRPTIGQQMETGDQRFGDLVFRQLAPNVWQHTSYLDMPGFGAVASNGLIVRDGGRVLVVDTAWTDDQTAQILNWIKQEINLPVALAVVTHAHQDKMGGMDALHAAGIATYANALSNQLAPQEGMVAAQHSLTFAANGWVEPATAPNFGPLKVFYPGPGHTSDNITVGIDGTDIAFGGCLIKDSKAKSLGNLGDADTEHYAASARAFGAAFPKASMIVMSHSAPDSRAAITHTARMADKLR
Procedure, shortened: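 Nitrocefin hydrolysis (50 uM substrate stock) by NDM-1, 2 nM final, was followed by 485 nm absorbance after compound preincubation; buffer was 50 mM HEPES pH 7.0, 1 uM ZnSO4, 0.01% Tween20.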

[2] = biological target: Glutathione peroxidase 1 (Homo sapiens) (UniProt P07203); experiment: Primary qHTS Assay for Inhibitors of Recombinant Selenoprotein Glutathione Peroxidase 1 (GPX1) (AID 1845191); conditions: recombinant GPX1, GR-coupled NADPH fluorescence, 15 min; series mostly up to 48.8 µM; further: nearly all actives have a fitted effect of over 65% in size
Sequence of Glutathione peroxidase 1 (Homo sapiens) (P07203 whole entry, looked up): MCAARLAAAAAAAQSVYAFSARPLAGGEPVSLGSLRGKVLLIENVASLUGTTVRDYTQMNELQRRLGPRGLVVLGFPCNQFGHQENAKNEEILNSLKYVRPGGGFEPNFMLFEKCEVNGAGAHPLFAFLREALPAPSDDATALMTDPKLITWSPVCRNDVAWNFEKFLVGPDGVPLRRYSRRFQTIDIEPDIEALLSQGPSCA
Procedure, shortened: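 GPX1 10 nM, GR 100 nM, GSH 1 mM, NADPH 0.5 mM, CHP 0.5 mM (final). 30-min cpd preincubation, RT. Ex340/Em450 read t=0, t=15 min.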

[3] = biological target: Phospholipid hydroperoxide glutathione peroxidase GPX4 (Homo sapiens) (UniProt P36969); experiment: Primary qHTS Assay for Inhibitors of Recombinant Selenoprotein Glutathione Peroxidase 4 (GPX4) (AID 1845192); conditions: recombinant GPX4, GR-coupled NADPH fluorescence, 15 min; series mostly up to 50 µM; further: nearly all actives have a fitted effect of over 65% in size; further: potency means the concentration at half of the fitted maximal effect
Sequence of Phospholipid hydroperoxide glutathione peroxidase GPX4 (Homo sapiens) (P36969 whole entry, looked up): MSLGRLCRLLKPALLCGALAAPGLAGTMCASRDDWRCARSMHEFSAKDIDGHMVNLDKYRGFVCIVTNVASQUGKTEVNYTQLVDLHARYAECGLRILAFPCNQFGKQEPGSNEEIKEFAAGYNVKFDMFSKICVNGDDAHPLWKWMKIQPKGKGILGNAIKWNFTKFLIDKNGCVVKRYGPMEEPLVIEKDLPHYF
Procedure, shortened: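 qHTS, GR-coupled: GPX4 200 nM + cpd 30 min RT → GSH 1 mM, NADPH 0.5 mM, GR 100 nM → CHP 0.5 mM start; fluor 340/450 at t0 and t15 min; no-enzyme wells as control.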

[4] = Quantitative High-Throughput drug screen in 47 multiple myeloma cell lines against the NCATS MIPE library collection: FR4_PLB cell viability assay (AID 1918924; further: nearly all actives have a fitted effect of over 35% in size; further: potency means the concentration at half of the fitted maximal effect); conditions: FR4_PLB myeloma cells viability, CellTiter-Glo ATP, 48 h; series mostly up to 45.8 µM
Procedure, shortened: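 qHTS of the MIPE 4.0 collection: 500 myeloma cells/well, 48 h drug exposure at 37C in 5% CO2, then CellTiter-Glo for 5 min at room temperature before luminescence reading.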

[5] = Quantitative High-Throughput drug screen in 47 multiple myeloma cell lines against the NCATS MIPE library collection: EJM_DSMZ cell viability assay (AID 1918926; further: nearly all actives have a fitted effect of over 30% in size; further: potency means the concentration at half of the fitted maximal effect); conditions: EJM myeloma cell viability, CellTiter-Glo ATP, 48 h; series mostly up to 45.8 µM
Procedure, shortened: (§1)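 Steps: seed 500 cells per well; pin-transfer MIPE 4.0 library; incubate 48 h at 37C, 5% CO2, humidified; add CellTiter-Glo, 5 min room temperature; read luminescence.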

[6] = Quantitative High-Throughput drug screen in 47 multiple myeloma cell lines against the NCATS MIPE library collection: AMO1_DSMZ cell viability assay (AID 1918927; further: nearly all actives have a fitted effect of over 30% in size; further: potency means the concentration at half of the fitted maximal effect); conditions: AMO1 myeloma cells viability, CellTiter-Glo ATP luminescence, 48 h; series mostly up to 45.8 µM
Procedure, shortened: as §1

[7] = Quantitative High-Throughput drug screen in 47 multiple myeloma cell lines against the NCATS MIPE library collection: Delta47_JCRB cell viability assay (AID 1918925; further: nearly all actives have a fitted effect of over 45% in size; further: potency means the concentration at half of the fitted maximal effect); conditions: Delta47 myeloma viability, CellTiter-Glo ATP, 48 h; series mostly up to 45.8 µM
Procedure, shortened: as §1

[8] = biological target: Luciferin 4-monooxygenase (Photinus pyralis) (UniProt P08659); experiment: Primary firefly luciferase (FLuc) qHTS assay for identification of artifact compounds. (AID 1845220); conditions: purified firefly luciferase, luminescence, 5 min; series mostly up to 54.1 µM; further: nearly all actives have a fitted effect of over 60% in size
Procedure, shortened: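 In this counter-screen for luciferase artifacts, test compounds met substrate (10 uM each luciferin and ATP) before 10 nM enzyme started the reaction. Light output was measured 5 min later.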

[9] = Primary fluorescence-based thiol-reactive (MSTI) qHTS assay for identification of artifact compounds. (AID 1845221); conditions: MSTI thiol-reactivity probe, 1 h; series mostly up to 53.8 µM;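 further: thiol-reactive compounds lower the probe fluorescence signal; nearly all actives have a fitted effect of over 65% in size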
Procedure, shortened: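 qHTS titration of compound; 4 uM MSTI, PBS pH 7.4, 2% DMSO; 1 h RT, dark; fluorescence 525/598 nm; normalized to Acetyl-MSTI and MSTI; 4-parameter Hill fit.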

[10] = tested on: Nanoluciferase (engineered Oplophorus gracilirostris luciferase); experiment: Primary Nanoluciferase (NLuc) qHTS assay for identification of artifact compounds. (AID 1845222); conditions: NLuc-conditioned medium, Nano-Glo luminescence, 5 min; series mostly up to 54.1 µM;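 further: NLuc secreted into diluted conditioned medium of S16 cells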
Procedure, shortened: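 Using secreted nanoluciferase in S16 culture medium (0.22 um filtered, 1:55 dilution), compounds were preincubated 15 min at RT. Signal was generated with Nano-Glo reagent (1:100) over 5 min.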

[11] = Primary redox qHTS assay for identification of artifact compounds. (AID 1845223); conditions: Amplex Red/HRP redox cycling with DTT, fluorescence; series mostly up to 53.8 µM
Procedure, shortened: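 Redox-cycling detection via DTT (250 uM final) oxidation coupled to Amplex Red (25 uM)/HRP (250 mU/mL) in HBSS. 15 min preincubation plus 30 min after DTT, room temperature. Ex/Em 525/598 nm; 4-parameter Hill fit against DMSO and 10 uM DA3003.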

Measured: Potency

CC(CCc1ccc(O)cc1)NCCc1ccc(O)c(O)c1 (stereo not drawn)
inactive: [1] | [2] | [3]
active: [4] 23.5 µM | [5] 20.9 µM | [6] 18.7 µM

NC(=O)OCC(COC(N)=O)c1ccccc1
inactive: [1] | [2] | [3] | [4] | [5] | [6]

COc1cc2c(c(OC)c1OC)-c1ccc(OC)c(=O)cc1[C@@H](NC(C)=O)CC2
inactive: [1] | [2] | [3] | [4] | [5] | [6]

CCOC(=O)c1ncn2c1CN(C)C(=O)c1cc(F)ccc1-2
inactive: [1] | [2] | [3] | [7] | [6]

O=C1N(c2ccccc2)c2ccccc2C1(Cc1ccncc1)Cc1ccncc1
inactive: [1] | [2] | [3] | [7] | [6]

CCOC(=O)C(C)(C)Oc1ccc(Cl)cc1
inactive: [1] | [2] | [3] | [7] | [5]

CC#C[C@]1(O)CC[C@H]2[C@@H]3CCC4=CC(=O)CCC4=C3[C@@H](c3ccc(N(C)C)cc3)C[C@@]21C
active: [4] 1.66 µM | [7] 0.59 µM | [5] 1.32 µM | [6] 0.743 µM
inactive: [1] | [2] | [3]

CC(C)NCC(O)COc1ccc(CCOCC2CC2)cc1 (stereo not drawn)
inactive: [1] | [2] | [3] | [4]

CC1COc2c(N3CCN(C)CC3)c(F)cc3c(=O)c(C(=O)O)cn1c23 (stereo not drawn)
inactive: [1] | [2] | [3] | [5]

CN1C2CCC1CC(OC(=O)C(CO)c1ccccc1)C2 (stereo not drawn)
inactive: [1] | [2] | [3] | [4] | [7] | [5] | [6]

CS(=O)(=O)Nc1ccc([N+](=O)[O-])cc1Oc1ccccc1
inactive: [1] | [2] | [3] | [4] | [7] | [5] | [6]

O=C(Nc1ccc([N+](=O)[O-])cc1Cl)c1cc(Cl)ccc1O
inactive: [1] | [2] | [3]
active: [7] 1.32 µM | [5] 1.87 µM | [6] 0.526 µM

CCc1cccc2c3c([nH]c12)C(CC)(CC(=O)O)OCC3 (stereo not drawn)
inactive: [1] | [2] | [3] | [7] | [5] | [6]

CN(C)c1nc(N(C)C)nc(N(C)C)n1
inactive: [1] | [2] | [3] | [7] | [5] | [6]

Clc1ccc2c(c1)C(N1CCNCC1)=Nc1ccccc1O2
inactive: [1] | [2] | [3] | [8] | [9] | [10] | [11] | [5]

N[C@@H](Cc1c[nH]c2ccc(O)cc12)C(=O)O
inactive: [1] | [2] | [3] | [7] | [5]

O=C1Cc2cc(CCN3CCN(c4nsc5ccccc45)CC3)c(Cl)cc2N1
active: [7] 23.5 µM
15.8 µM (active) and inactive: [3]
inactive: [1] | [2] | [8] | [10] | [11]

CS(=O)(=O)CCNCc1ccc(-c2ccc3ncnc(Nc4ccc(OCc5cccc(F)c5)c(Cl)c4)c3c2)o1
inactive: [8] | [9] | [11]
